Key:
Test in all cases: PBM binding z-score (relative to random genomic background probes); higher = stronger binding; sequences stand for … in GC…GCGATTGACAGCGTAGAATGAAGG
[1] = tested on: PPARg:RXRa DBDmut IVT, anti-RXR (DBD mutation: RXRa K156A/R161A, NR concentration 270 nM, RXRa partner concentration 90 nM)
Summary of the method: (§1)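 Binding z-scores were set against random background probes. The data came from custom Agilent 4×180K protein-binding microarrays carrying double-stranded probes with 34-nt variable regions, incubated 1 h with ligand-free nuclear receptor dimers. Partner-specific antibodies detected binding, and scanned fluorescence was regression-normalized.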

[2] = tested on: PPARg:RXRa IVT, anti-PPARg (NR concentration 270 nM, RXRa partner concentration 90 nM)
Summary of the method: as §1

[3] = tested on: PPARg DBDmut:RXRa IVT, anti-PPARg (DBD mutation: PPARg1 K132A/R137A, NR concentration 270 nM, RXRa partner concentration 90 nM)
Summary of the method: as §1

[4] = tested on: PPARg DBDmut IVT, anti-PPARg (DBD mutation: PPARg1 K132A/R137A, NR concentration 270 nM)
Summary of the method: as §1

[5] = tested on: PPARg homodimer (NR concentration 180 nM)
Summary of the method: as §1

[6] = tested on: PXR:RXRa (NR concentration 270 nM, RXRa partner concentration 90 nM)
Summary of the method: as §1

[7] = tested on: PXR homodimer (NR concentration 270 nM)
Summary of the method: as §1

[8] = tested on: RARa:RXR (NR concentration 270 nM, RXRa partner concentration 90 nM)
Summary of the method: as §1

[9] = tested on: RARa homodimer (NR concentration 270 nM)
Summary of the method: as §1

[10] = tested on: RARb:RXRa (NR concentration 270 nM, RXRa partner concentration 90 nM)
Summary of the method: as §1

[11] = tested on: RARb homodimer (NR concentration 270 nM)
Summary of the method: as §1

[12] = tested on: RARg:RXRa (NR concentration 270 nM, RXRa partner concentration 90 nM)
Summary of the method: as §1

[13] = tested on: RARg homodimer (NR concentration 270 nM)
Summary of the method: as §1

[14] = tested on: RXRa DBDmut IVT, anti-RXR (DBD mutation: RXRa K156A/R161A, NR concentration 90 nM)
Summary of the method: as §1

[15] = tested on: RXRa homodimer (NR concentration 180 nM)
Summary of the method: as §1

[16] = tested on: THRa:RXRa (NR concentration 90 nM, RXRa partner concentration 90 nM)
Summary of the method: as §1

[17] = tested on: THRa homodimer (NR concentration 90 nM)
Summary of the method: as §1

[18] = tested on: VDR:RXRa (NR concentration 270 nM, RXRa partner concentration 90 nM)
Summary of the method: as §1

[19] = tested on: VDR homodimer (NR concentration 270 nM)
Summary of the method: as §1

Sequence	PBM binding z-score [1]	PBM binding z-score [2]	PBM binding z-score [3]	PBM binding z-score [4]	PBM binding z-score [5]	PBM binding z-score [6]	PBM binding z-score [7]	PBM binding z-score [8]	PBM binding z-score [9]	PBM binding z-score [10]	PBM binding z-score [11]	PBM binding z-score [12]	PBM binding z-score [13]	PBM binding z-score [14]	PBM binding z-score [15]	PBM binding z-score [16]	PBM binding z-score [17]	PBM binding z-score [18]	PBM binding z-score [19]
CCAGTCAGGTGAGAAGGTAACTCAGCCTCGATTA	1.41	1.02	-1.66	-1.63	0.612	-0.228	-0.000389	0.355	0.15	0.754	0.469	0.276	0.321	-0.0426	0.153	1.11	0.512	-0.296	-0.271
TCATATAGGTAAAGGAGAAAGTCGAACGATATGA	3.55	2.2	1.76	0.854	0.0719	0.215	-0.235	0.407	0.331	0.251	-0.643	0.547	0.358	0.825	0.676	-0.227	-0.866	0.392	-0.11
AGAATGAGGCTATACGTAGATCAGGGAAGAAAGT	1.49	0.333	0.633	0.637	-0.215	-0.274	-0.0563	-0.0968	-0.0794	0.153	-0.0625	0.222	0.232	-0.0879	-0.0272	0.084	-0.165	-0.45	-0.0917
ATCGAAAGGTCGACGAGGTGAATATACACCGTTT	0.98	2.07	1.87	0.44	2.04	3.88	1.24	4.49	1.02	3.94	2.97	4.55	3.93	1.7	4.64	4.06	1.54	6.16	1.84
CAAACTAGGTCAAGGTGAAAGTCGGTTTGTGCCA	8.58	8.62	2.55	1.53	1.47	1.65	0.138	2.19	0.4	4.2	3.45	3.81	4.95	1.61	2.82	3.49	2.52	2.1	0.978
CGTCCAAGGCCAATGCTAGGTCAGTGAAAGCATT	-0.0283	0.421	-0.963	-1.46	0.131	0.224	-0.267	0.552	-1.03	2.19	2.64	2.16	1.94	0.513	0.218	2	0.569	0.034	0.135
TGTCAAAGTTCAAAGGTAACGTCAGTATCCACAC	0.357	4.74	1.94	1.89	4.29	5.89	3.43	6.36	0.737	5.36	4.03	6.26	5.87	4.29	6.96	3.51	-0.193	5.11	4.08
TGAAAGAGGTTATAAGATCAGGGAACGTTGCAAA	-0.304	0.748	-0.617	0.266	0.0455	0.781	-0.571	1.59	-0.227	1.56	0.261	2.01	1.15	0.022	2.37	0.935	-0.921	0.894	-0.105
CGCCAAAGTTCAACTAAGGTAACGTAAAGCACGC	0.771	1.55	0.546	0.253	3.81	5.66	5.04	4.28	2.96	5.16	4.29	5.87	6.48	4.67	4.49	5.24	2.11	4.9	3.81
ATATGTAGGTTAGATGGGGTCATTCAGACTAGGC	6.56	6.05	2.97	2.15	2.79	6.56	4.01	6.01	1.98	2.93	3.8	4.06	2.93	2.39	5.63	5.15	3.28	6.54	5.95
TCTAGTTGGTCAAAGGTGACACACTCGAAATGCG	3.81	4.76	1.03	1.64	2.13	2.14	0.548	2.88	1.33	2.38	2.21	2.9	1.95	1.03	3.06	1.7	0.635	1.92	0.44
GTACCAAGGTGAATAGCTCGTTGATGAGTAGGCG	1.55	1.7	-0.0388	-0.301	-0.135	-0.403	-0.283	-0.0864	-0.272	0.887	0.121	0.285	0.489	-0.348	0.453	1.15	0.236	-0.223	-0.63
TCTTGTAGATCAGCAGCTTAAGAAAGCTGGCCAA	1.33	-0.294	-1.1	-0.39	-0.337	-0.0714	-0.755	0.087	-0.736	-0.491	-0.684	-0.435	-0.915	0.258	-0.355	-0.626	-0.605	-0.232	-0.685
ATGTGTAGGTTAAGGGTCATTCAGGTTGGTTCGC	3.87	5.47	1.46	1.87	4.52	5.44	4.53	6.37	3.77	3.91	4.06	4.95	3.99	2.14	6.33	3.69	2.32	5.79	5.37
GCTGCTAGGTCAGGTTCGTCAGCTAACGGGTACG	3.23	2.23	-0.735	-0.897	0.459	0.538	-0.243	0.887	-0.894	3.17	2.25	2.25	3.35	1.63	1.24	1.94	0.323	1.44	2.58
CAAACTAGGTCAAGAGGTCCAAGTCCGCTTCCCG	8.55	8.32	1.57	0.903	1.86	1.58	0.285	2.21	0.1	4.02	3.2	4.03	4.37	1.42	2.65	2.55	0.871	4.71	1.74
TCATATACGTAAAGGTGAAAGTCGAACGATATGA	1.6	1.61	1.06	2	0.594	1.1	-0.24	1.55	0.587	2.04	1.53	1.65	1.22	0.638	2.1	1.13	-0.853	1.05	-0.424
GCGACTGGGGCATCAGAAGGTTACCATAACTTAA	3.59	3.39	0.195	-0.175	0.756	0.582	-0.271	0.988	-0.432	1.2	1.73	1.74	1.06	0.112	0.743	1.24	-0.47	0.169	-0.299
TCGAGTAGGTTAGCAATGGGGCATTCAGCTTTCT	2.43	1.46	-0.902	-1.37	-0.285	-0.264	-0.747	-0.123	-0.474	0.542	0.353	0.194	-0.0673	0.158	0.129	-0.27	-0.716	-0.142	-0.45
ATCTCTAGGTAACAAGTTCATTGAAAGAGAGGAC	3.39	3.28	1.38	1.78	1.57	3.71	5.1	2.06	1.52	1.89	2.29	2.04	1.72	2.49	1.8	2.14	1.24	3.84	5.08
CCTGCTAGGTCATGGTCAGCCAATCTACAGTATG	4.43	3.74	0.352	0.0677	1.85	1.21	-0.386	2.49	0.141	3.9	3.14	3.98	4.45	1.26	3.04	3.07	1.18	1.71	0.0846
CAAACTAGGTCACATAGGTCAAAGTCCGTGCGTA	8.33	8.57	3	4.3	4.12	5.04	4	5.51	2.09	4.7	4.67	5.93	6.3	2.56	5.67	4.09	1.78	6.27	3.91
TCTAGTTGGTCACGGAGGCCACACACGACGGGTA	2.18	2.47	0.779	0.634	0.778	0.694	0.425	0.748	0.249	2.16	2.01	1.65	2.06	0.633	1.06	0.977	0.377	2.19	0.2
CCAGACAGGTGAAAGGTAACTCAGTCTGGTACGC	2.07	3.2	0.403	-0.0766	1.36	0.838	0.027	1.99	0.208	1.4	0.781	1.39	0.817	0.137	2.13	0.824	-0.156	0.989	-0.251
AGAACGAGGGCACGCTGAGTTGATCGCAGAGTAG	4.59	4.13	0.408	-0.362	-0.239	1.53	0.103	0.735	-1.04	2.57	1.14	2.19	2.41	1.74	1.27	1.85	-0.239	2.12	1.73
GTACCAAGGTGAATAGGTCGTTGGTGAGTAGGCG	1.63	2.76	-0.162	-0.965	0.877	0.626	-0.0296	1.9	-0.0597	2.1	1.93	2.86	1.13	-0.312	1.99	1.71	0.526	0.678	0.359
GCAGACAGGTGAAACGGAGGTAACTCAGGGTGGC	1.09	0.463	-0.413	-1.08	-0.308	0.0496	-0.337	0.668	-0.627	0.729	0.345	1.4	0.25	-0.66	0.757	1.83	-0.0224	-0.2	-0.566
ATGTCTAGGTAACCAAGTTCAGTGAATGCCGAAC	2.35	2.35	0.0462	-0.029	0.338	2	1.53	0.884	-0.202	1.21	1.34	0.808	0.759	0.268	0.737	1.42	0.382	3.97	2.08
TAGCCTAGGTCATGCCGGCCAGTATAGTGTCGGC	1.13	2.47	-0.929	-0.11	0.237	0.798	-0.486	1.77	-0.917	3.48	2.79	3.6	3.93	0.522	2.62	2.72	0.854	1.95	0.14
TTACCAAGGTGAAGGTAGTTGATCCCTCTGTAGA	2.05	2.3	-0.207	-0.0185	0.00789	0.456	-0.74	0.351	-0.156	1.35	0.8	0.328	0.323	-0.443	0.761	1.84	0.575	0.0573	-0.396
